# Experimental data reported in ChEMBL document CHEMBL3433997, “St. Jude Leishmania screening dataset” (2016).
# Assays:
# Type in all cases: functional
# [1] = biological target: Solute carrier family 2, facilitated glucose transporter member 1 (Homo sapiens) (UniProt P11166); experiment: ST_JUDE_LEISH: Cytotoxicity at 2uM final concentration against transgenic Leishmania Mexicana promastigotes LmGLUT1 that are glucose transport deficient and complemented with the human glucose transporter GLUT1. Activity is measured by DNA content using SYBR green in vitro
# Solute carrier family 2, facilitated glucose transporter member 1 (Homo sapiens), sequence (P11166 whole entry): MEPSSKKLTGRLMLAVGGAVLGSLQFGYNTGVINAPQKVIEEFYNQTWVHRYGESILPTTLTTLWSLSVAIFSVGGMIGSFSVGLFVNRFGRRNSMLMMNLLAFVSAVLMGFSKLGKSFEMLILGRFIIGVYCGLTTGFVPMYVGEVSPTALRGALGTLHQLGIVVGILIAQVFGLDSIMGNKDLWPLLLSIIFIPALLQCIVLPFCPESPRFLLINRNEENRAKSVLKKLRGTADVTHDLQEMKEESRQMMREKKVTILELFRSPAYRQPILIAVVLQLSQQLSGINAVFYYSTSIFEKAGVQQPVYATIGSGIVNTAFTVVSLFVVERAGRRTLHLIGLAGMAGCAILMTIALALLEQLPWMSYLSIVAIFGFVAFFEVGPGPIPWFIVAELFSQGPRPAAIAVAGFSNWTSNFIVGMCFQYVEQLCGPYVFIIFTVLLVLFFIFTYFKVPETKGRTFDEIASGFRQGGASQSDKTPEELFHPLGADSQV
# [2] = biological target: Hexose transporter 1 (Plasmodium falciparum) (UniProt O97467); experiment: ST_JUDE_LEISH: Cytotoxicity at 2uM final concentration against transgenic Leishmania Mexicana promastigotes LmPfHT that are glucose transport deficient and complemented with the Plasmodium falciparum hexose transporter. Activity is measured by DNA content using SYBR green in vitro
# [3] = biological target: Glucose transporter (Leishmania mexicana) (UniProt O61059); experiment: ST_JUDE_LEISH: Cytotoxicity at 2uM final concentration against transgenic Leishmania Mexicana promastigotes LmGT2 that are glucose transport deficient and complemented with the L. Mexicana glucose transporter 2. Activity is measured by DNA content using SYBR green in vitro
Structure (SMILES),inhibition [1] [%],inhibition [2] [%],inhibition [3] [%]
CC1(C)N=C(N)N=C(N)N1c1ccc(Oc2ccc(Cl)cc2)c(Cl)c1,0.34,-1.08,2.05
O=C(Nc1ccon1)c1cc(-c2cccnc2)nc2ccc(Cl)cc12,5.01,3.36,3.02
COc1ccc(NC(=O)c2ccc(-c3cc(NC(=O)c4ccnc(N5CCCC5)c4)ccc3C)s2)cc1N1CCN(C)CC1,-1.75,0.73,-1.93
FC(F)(F)c1ccc(N2CCCN(Cc3cccc(-c4ccccc4CNCc4ccc5c(c4)OCO5)c3)CC2)nc1,2.61,-2.51,-0.04
COc1ccc(-c2nonc2NC(=O)c2cccc(C)c2)cc1OC,11.9,10.7,10.1
COc1ccc(Nc2nc(N/N=C/c3ccc(O)cc3)nc(Nc3ccc([N+](=O)[O-])cc3)n2)cc1,1.19,2.44,0.87
CN1CCCc2cc(NC(=O)c3cc(-c4ccc(Cl)cc4)cs3)ccc2C1,2.24,0.77,1.79
O=C(/C=C/c1ccc(Cl)c(Cl)c1)NCCCCCCN1CCCN(C(=O)Nc2cccc(C(F)(F)F)c2)CC1,5.59,4.35,0.59
COc1ccc(CNC(=O)c2cnc3c(O)cccc3c2Nc2cccc(NC(=O)c3ccc(Cl)c([N+](=O)[O-])c3)c2)cc1,0.79,6.77,4.02
Cc1ccc(C(=O)Cn2nc(-c3ccc(C)c(S(=O)(=O)N4CCCC4)c3)ccc2=O)cc1,1.61,0.61,2.62
c1ccc(Oc2ccc(Nc3ccnc(Nc4ccc(OCCN5CCCCC5)cc4)n3)cc2)cc1,8.95,12.8,18.4
CCOc1cc(Cc2cnc(N)nc2N)cc(OCC)c1OCC,4.33,1.8,9.33
CN(C)CCC1CCN(CCS(=O)(=O)c2cccc(Nc3ccc(-c4cccc(F)c4)cn3)c2)CC1,-0.27,3.28,3.78
CCCC1(C)CSc2ccccc2C(c2ccccc2)N1 (stereo unspecified),4.9,6.11,7.67
Cc1cccc(C(=O)Nc2ccnc(N(C)CCCN(C)Cc3cccc(O)c3)c2)c1,-1.6,1.08,-0.23
COc1cc(NC2=NS(=O)(=O)c3cc(Cl)ccc3N2C)cc(OC)c1OC,6.86,6.41,7.53

Structure (SMILES),inhibition [1] [%],inhibition [2] [%],inhibition [3] [%]
Oc1ccc(Nc2nc(NCc3ccco3)c3ccccc3n2)cc1,25.1,20.8,10.9
CC(C)(C)NCCN(Cc1ccc(-c2ccc(C(F)(F)F)cc2)cc1)C(=O)Cn1c(CCc2cccc(F)c2F)nc(=O)c2c1CCC2,6.13,7.22,7.29
Cc1c(Cl)cccc1S(=O)(=O)N1CCCCC(c2ccc(C(F)(F)F)cc2)=N1,0.39,3.08,-0.52
CN(C)Cc1c(O)ccc2[nH]c(-c3ccc(F)cc3F)nc12,1.13,1.4,-1.59
CN1CCC(NCc2cccc(-c3ccc(S(=O)(=O)NCc4ccccc4)cc3)c2)CC1,8.1,7.9,10.3
Cc1ncccc1C(=O)Nc1cccc(-c2cccc(-c3nc4cccc(C)c4[nH]3)c2)c1,0.36,1.44,1.05
COc1cccc(CN2CCC3(CC2)CN(C(=O)Nc2ccc(Cl)c(Cl)c2)C3)c1,2.87,3.53,3.35
COc1ccccc1CCCON1C(=N)N=C(N)NC1(C)C,5.24,5.03,4.51
COc1ccc2nccc([C@@H](O)CN3CCC(NC(=O)C(=O)c4c[nH]c5c(C)cccc45)CC3)c2c1,0.46,0.43,0.45
Cc1ccc(N2CCN(CCCCNC(=O)c3ccc(NC(=O)c4ccc(Cl)cc4)cc3)CC2)c(C)c1,3.93,5.9,2.64
COc1cccc2cc(C(=O)N[C@@H](CC(C)C)C(=O)N[C@H](C=NNC(=O)OC(C)(C)C)Cc3ccccc3)oc12,7.26,6.28,4.09
Cc1cccc2nc(-c3ccc(-c4ccc(NC(=O)C5CCN(C)CC5)cc4)cc3)[nH]c12,3.08,5.28,1.38
CCC[C@@H]([C@@H](CC1CCCCC1)C(=O)N[C@H](C(=O)Nc1nccs1)C(C)(C)SCCOCCOCC)N(O)C=O,6.4,5.16,5.39
Cc1nc(N)nc(N)c1CCCOc1ccccc1Br,5.7,8.36,2.57
COCCNCC(O)Cn1c2ccc(Cl)cc2c2cc(Cl)ccc21 (stereo unspecified),-1.12,-1.7,-0.53
CCCC(=O)Nc1ccc(OCCCCN(CC(C)(C)C)c2ccc(C#N)c(C(F)(F)F)c2)cc1,1.48,1.02,0.8
